p53ts 32C kill: cytotoxicity in p53ts cells at permissive temperature. Potency, µM (doses to about 46.1 µM), for inactives: at the highest dose activity change, negative = cytotoxicity, most hits filed as cytotoxic. 0.93% of 130,000 active. H1299-p53A138V at 32C, ATP luminescence viability, 24 h;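 also: 0% = DMSO and -100% = full killing by reference compound; nearly all actives have a fitted effect of over 55% in size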
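Viability by ATPlite luminescence after 24 h compound treatment (up to 46 uM) at the permissive 32C. Cells are H1299 carrying p53 A138V. Scale runs from DMSO basal to 100 uM tamoxifen as full kill; AC50 from Hill fits.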
p53ts 39C tox: cytotoxicity in p53ts cells at nonpermissive temperature; Potency, µM (doses to about 46.1 µM), inactives show top-dose activity change, negative = cell killing, actives largely listed as cytotoxic; H1299-p53A138V viability at 39C, ATP luminescence, 24 h; AID 902; 1.5% of 130,000 active; also: % is scaled to controls: 0 for no effect and ±100 for the full control effect; nearly all actives have a fitted effect of over 55% in size
ERK AVP block: blocks ERK signaling stimulated by vasopressin | 0.99% of 72,000 active | Potency, µM (titrated, usually from 57.5 µM), for inactives: at the top dose activity, negative = inhibition, most hits filed as inhibitors | HEK293-V1b, vasopressin-stimulated pERK AlphaScreen | AID 995; also: % is scaled to controls: 0 for no effect and ±100 for the full control effect; nearly all actives have a fitted effect of over 55% in size
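qHTS, compounds titrated on V1b-expressing HEK293 cells. Preincubation 30 min at 37C, vasopressin 25 nM for 5 min, lysis 10 min, bead incubation 5 hr at room temperature.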
Imprint erasure: induces erasure of genomic imprints in mouse ES cells | AID 1948 | Potency, µM (titrated, usually from 60.7 µM), for inactives: top-dose activity change, positive = activation, actives largely listed as activators | mouse ES Peg3-LacZ reporter, beta-gal luminescence, 40 h | 0.02% of 110,000 active
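Gelatin-coated wells received 300 freshly trypsinized female ES cells with a Peg3LacZ-Neo reporter on the maternal allele, then incubated 40 hours at 37C. BetaGlo was added for 5 minutes at room temperature before a single luminescence read.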
IkB signaling: suppresses IkB signaling in ABC-DLBCL reporter cells; ABC-DLBCL IkBa-CBG/CBR dual luciferase ratio, 4 h; response scale: scaled: untreated 0%, proteasome inhibitor 100%; AID 445; 0.04% of 110,000 active; Potency, µM (titrated, usually from 57.1 µM), inactives show top-dose IkBa stabilization activation; active = well fitted curve in the direction sought with a large enough effect in the signal ratio, not every such curve was filed as active; inconclusive = small, poorly fitted or top-dose-only effect, or a change in a side signal; the % refers to the signal ratio;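 also: the direction sought is a rising ratio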
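Curves were fitted separately to fusion (green), unfused (red) and ratio luminescence, then classed by r2, magnitude and activity. Cells: OCI-Ly3, 4 h compound plus doxycycline at 37C; 10 uM MG-132 defined full response.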
* marks the source's active call; other numbers are inactive results; u = inconclusive; x = not tested or not shown; [ ] = another dose, or the depositor's remark. Rows were chosen to be rich in hits. Some 2.3% of all compounds tested hit in one or more screens of this group. Unless noted, calls follow the shape of the dose curve; as a rule, active = well fitted curve in the direction sought with a large enough effect; inconclusive = small, poorly fitted or top-dose-only effect, or another doubt; inactive = no such curve, though single readings can be large; an effect the other way counts as inactive or inconclusive. Potency is read from the fitted curve at half-maximal effect.

SMILES	p53ts 32C kill	p53ts 39C tox	ERK AVP block	Imprint erasure	IkB signaling
CCCCNC(=O)c1cnn2c(C)c(Cc3c(C)cc(C)cc3C)c(C)nc12	u	16µM*	x	-25%[10.9 µM]	u
CCCCCCCN	0%[1.84 µM]	6%	-6%	1%	-1%
CC(CCc1ccccc1)NC(=O)Cn1ncc2c3ccccc3n(Cc3ccccc3)c2c1=O (stereo not drawn)	-4%	-15%	x	-11%[10.9 µM]	0%
CN(C)CCOC(=O)c1ccc(N)cc1	-6%[9.22 µM]	0%[9.22 µM]	-6%[11.5 µM]	-5%[10.9 µM]	0%[11.4 µM]
CNC(=O)[C@@H]1O[C@@H](n2cnc3c(NCc4ccc(N)cc4)ncnc32)[C@@H](O)[C@H]1O	15%	16%	-6%	x	u
C[C@H](C(=O)c1ccccc1)C(c1ccccc1)N1CCOCC1 (stereo partly drawn)	x	x	x	-13%[10.9 µM]	x
Cc1c(-c2ccc(Cl)cc2)c(=O)oc2c(CN3CCN(CCO)CC3)c(O)ccc12	0%	2%	x	-10%[10.9 µM]	0%
O=C(Nc1cccc(C(=O)N2CCN(c3ccc(Cl)cc3)CC2)c1)c1nsc2ccccc12	-18%	u	x	-6%[10.9 µM]	4%
Cc1cc(=O)oc2c(OS(C)(=O)=O)c(OS(C)(=O)=O)ccc12	4%[9.22 µM]	3%[9.22 µM]	14%[11.5 µM]	12%[10.9 µM]	0%[11.4 µM]
CC(C)C(O)(C(C)C)C(C)C	1%[9.22 µM]	8%[9.22 µM]	4%[11.5 µM]	1%[10.9 µM]	0%[11.4 µM]
Cc1ccc(C(O)c2nc3ccccc3n2C(C)C)cc1 (stereo not drawn)	7%	15%	5%	5%	-4%
Cn1c(-c2ccc(Br)o2)nc2ccccc21	7.9µM*	10µM*	-11%	-99%	8%
CCN(Cc1ccccc1)C(=O)c1cc2ccc3cccnc3c2[nH]1	u	32µM*	x	-4%[10.9 µM]	u
NS(=O)(=O)c1ccc(NC(=O)Nc2ccccc2F)cc1	-1%[9.22 µM]	-8%[9.22 µM]	19%[11.5 µM]	-13%[10.9 µM]	0%[11.4 µM]
C[C@H](NCCN(C)C)[C@@H]1CCC2C3CCc4cc(O)ccc4[C@H]3CCC21C (stereo partly drawn)	-3%[9.22 µM]	7%[9.22 µM]	7%[11.5 µM]	-31%[10.9 µM]	4%[11.4 µM]
O=C(O)C1CCCCC1C(=O)OCCCCOC(=O)C1CCCCC1C(=O)O (stereo not drawn)	-5%	3%	23%	4%	-1%
COc1ccc(Nc2cc(C(=O)NCCCN(C)Cc3ccccc3)c3ccccc3n2)cc1	u	u	x	-11%[10.9 µM]	u
CC1(C(=O)Nc2nccs2)Cc2ccccc2C(=O)O1 (stereo not drawn)	3%	-4%	25µM*	-24%	u
Cc1ccc2scc(N3CCCC(C)C3)c(=O)c2c1 (stereo not drawn)	13µM*	u	x	-10%[10.9 µM]	u
COc1cccc(N2CCN(C(=O)c3ccc4nc(N5CCCCC5)sc4c3)CC2)c1	18%	24%	25µM*	-52%	u
O=C(Nc1ccc2c(c1)nc1n2CCSC1)c1ccco1	2µM*	3.2µM*	-6%	-46%	u
CCCCN(CCCC)CCCNC(=O)c1ccc2nc(N3CCCCC3)sc2c1	5%	-14%	x	-22%[10.9 µM]	-1%
CCc1ccccc1NC(=O)CN(C)C(=O)Cn1ncc(Cl)c(Cl)c1=O	3.5µM*	3.2µM*	x	x	x
CCCCn1c(SCC(=O)OC)nc2c1c(=O)n(C)c(=O)n2C	10%	-9%	16µM*	11%	0%
O=C(Nc1ccc2oc(-c3ccccc3)nc2c1)c1cccnc1	-6%	-9%	-1%	-22%	u
SMILES	p53ts 32C kill	p53ts 39C tox	ERK AVP block	Imprint erasure	IkB signaling
CCCN1C=CC(=C2C(=O)c3ccccc3C2=O)C=C1	0.2µM*	0.32µM*	-18%	-96%	u
CN1CCN(C(=O)c2ccc(-n3c(=O)c(=O)[nH]c4ccccc43)cc2)CC1	2%	-9%	x	x	x
COc1cc(/C=N/NC(=O)c2cc(-c3ccccc3)n[nH]2)cc(OC)c1OC	-6%	-7%	x	x	x
COc1ccc(OC)c(S(=O)(=O)N2CCC(C(=O)Nc3cccc(C(F)(F)F)c3)CC2)c1	3%	6%	16µM*	4%	u
CC1=CC(=C2C(=O)c3ccccc3C2=O)C=C(C)N1Cc1ccco1	u	u	15%	-29%	u
CCC=O	x	x	u	2%	0%
COc1ccc2nc(N3CCCC(C(=O)NCCCN4CCN(C)CC4)C3)sc2c1 (stereo not drawn)	13µM*	10µM*	8%	17%	1%
CCOC(=O)c1ccc(NC(=O)c2cc(=O)c3ccc(C)c(C)c3o2)cc1	u	20µM*	x	-12%[10.9 µM]	-2%
N#Cc1ccc(OC(=O)c2cc(-c3ccc4c(c3)OCCO4)on2)cc1	u	13µM*	x	-9%[10.9 µM]	3%
Cc1cccc(NC(=O)C2CCN(S(=O)(=O)c3cccc4cccnc34)CC2)n1	u	-6%	10µM*	-7%	u
CC1(C)[C@@H](CC(=O)O)CCC[C@@H]1CC(=O)O	-4%[9.22 µM]	-1%[9.22 µM]	9%[11.5 µM]	-15%[10.9 µM]	0%[11.4 µM]
COc1ccc(CNCCC(c2ccc3c(c2)OCO3)c2ccccc2OC)cc1 (stereo not drawn)	u	16µM*	x	-22%[10.9 µM]	u
Cn1c(-c2ccc(Br)o2)nc2cc(Br)ccc21	u	u	u	-86%	-1%
NC(=NCc1ccc(Cl)c(Cl)c1)NC(=O)c1nc(Cl)c(N)nc1N	13µM*	13µM*	-6%	-12%	-16%
O=C(CSc1c2c(nc3cc(Cl)ccc13)CCCC2)N1CCN(c2ccccc2)CC1	u	25µM*	x	-17%[10.9 µM]	u
CCOc1ccccc1CNC(=O)c1cc2occc2n1C	-1%	-8%	20µM*	-10%	2%
COc1ccc(Nc2c3c(nc4ccc(NC(=O)/C=C/c5cc(OC)c(OC)c(OC)c5)cc24)CCCC3)cc1OC	13µM*	10µM*	x	-36%[10.9 µM]	u
COc1cc(C2CC(=O)c3c([nH]c(C(=O)OCc4ccc(C)cc4)c3C)C2)cc(OC)c1OC (stereo not drawn)	-2%	-26%	x	-16%[10.9 µM]	u
COc1ccccc1Nc1c2c(nc3ccc(NC(=O)c4cccc(F)c4)cc13)CCCC2	10µM*	5µM*	x	-38%[10.9 µM]	-1%
COc1ccccc1-c1cc(C(=O)Nc2c(C)nn(Cc3ccc(Cl)cc3)c2C)no1	u	13µM*	x	-11%[10.9 µM]	u
CC(=O)Nc1ccc(NC(=O)c2ccc3c(c2)CCN3S(=O)(=O)c2ccc(C)cc2)cc1	6%	-13%	x	9%[10.9 µM]	1%
O=[N+]([O-])c1ccc(C2=Nn3c(nnc3-c3ccc(Cl)cc3)SC2)o1	-7%[9.22 µM]	8%[9.22 µM]	16%[11.5 µM]	-19%[10.9 µM]	16%[11.4 µM]
COc1cccc(-c2cncnc2NCc2cccs2)c1	6%	-3%	10µM*	u	2%[11.4 µM]
O=C(Nc1cccs1)Nc1cc(C(F)(F)F)ccc1Cl	-14%	25µM*	x	-18%[10.9 µM]	u
CCCCCCCCCCCCCCC/C=C\[C@H](O)[C@@H](NC(=O)CCCCCCCCCCCCC)OC (tested in a mixture with another compound)	5%	u	12%	x	-6%
O=C(Nc1nc2c(Cl)cccc2s1)c1ccc(Br)o1	-8%	-1%	25µM*	-21%	u
O=C(Nc1nc(-c2ccccc2)cs1)c1cccs1	u	-12%	16µM*	-22%	u
